A selection: hits, their analogues and other compounds. The true share with any hit is near 19%.
KB-V1 cytotox = kills drug-selected multidrug resistant KB-V1 cells | Potency, µM (highest dose often 46.1 µM), hits mostly cytotoxic | KB-V1 MDR cells viability, CellTiter-Glo, 72 h | hit rate 3.4% among 400,000 | AID 1347076; also: nearly all actives have a fitted effect of over 60% in size
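qHTS viability screen in drug-selected KB-V1 MDR cells: 72 h compound treatment at 37 degrees C, ATP luminescence end point.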
TDP1 cell CPT = growth inhibition of DT40 Tdp1-/-;hTDP1 cells with camptothecin (screen for TDP1 inhibitors); chicken DT40 Tdp1-/-;hTDP1 cells + 20 nM CPT, ATP luminescence, 48 h; AID 686979; hit rate 12% among 420,000; Potency, µM (series often up to 46.2 µM), inactives show at the top dose activity change, negative = growth inhibition, usual class: inhibitors; also: nearly all actives have a fitted effect of over 55% in size
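Cell growth measured by CellTiter-Glo luminescence after a minimum 48 h, 37 C compound exposure with 20 nM CPT in Tdp1-knockout DT40 cells stably expressing hTDP1, seeded 400/well; qHTS titration format.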
KB-3-1 cytotox = kills parental KB-3-1 adenocarcinoma cells | hit rate 1.4% among 400,000 | KB-3-1 viability, CellTiter-Glo ATP luminescence, 72 h | Potency, µM (highest dose often 46.1 µM), hits mostly cytotoxic | AID 1347075; also: nearly all actives have a fitted effect of over 60% in size
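Viability of parental KB-3-1 cells, measured by CellTiter-Glo luminescence, followed a 72 h incubation at 37 °C with pinned compounds in phenol-red-free DMEM containing 10% FBS.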
DT40 TDP1 no CPT = qHTS for Inhibitors of human tyrosyl-DNA phosphodiesterase 1 (TDP1): qHTS in cells in absence of CPT; hit rate 15% among 420,000; AID 686978, 2013; Potency, µM (doses to about 46.2 µM), for inactives: at the highest dose activity change, negative = growth inhibition, most hits filed as inhibitors; DT40 Tdp1-/- hTDP1 cells, no CPT, ATP luminescence, 48 h; also: nearly all actives have a fitted effect of over 55% in size
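Camptothecin absent (DMSO only). Human TDP1-complemented DT40 knockout cells, 400 cells/well, 37 °C for minimum 48 hr; ATP measured via CellTiter-Glo, 30 min dark incubation, luminescence.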
HT1080 IDH1KD tx = HT-1080 IDH1 knockdown cell toxicity (counter line) | HT-1080 IDH1 knockdown viability, ATP luminescence, 48 h | Potency, µM (doses to about 46.1 µM), without a hit: top-dose activity, negative = toxicity, actives largely listed as cytotoxic | hit rate 2% among 360,000;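 also: 0% = DMSO wells and -100% = cell-free medium wells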
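HT-1080-IDH1KD cells (IDH1 knocked down), 750/well in RPMI with 5% FBS, treated with compound 48 h at 37 degrees C. Viability by CellTiter-Glo luminescence, normalised to DMSO and no-cell wells; concentration-response curves classed.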
HT1080-NT tox = kills 2HG-producing HT-1080-NT fibrosarcoma cells; AID 686970; HT-1080-NT fibrosarcoma viability, CellTiter-Glo ATP luminescence, 48 h; hit rate 1.6% among 360,000; Potency, µM (titrated, usually from 46.1 µM), without a hit: top-dose activity, negative = less viability, most hits filed as cytotoxic;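 also: NT is the 2HG producing partner of a matched IDH1 knockdown line; 0% = DMSO-treated cells and -100% = media-only wells without cells; nearly all actives have a fitted effect of over 55% in size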
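Luminescent CellTiter-Glo readout after 48 hours of compound exposure at 37 degrees C defined viability of HT-1080-NT cells. Activity was normalized to DMSO wells and cell-free media wells; concentration-response curves were fitted and assigned curve classes.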
The depositor's hits bear a star; i = inactive; ? = inconclusive; . = no result shown; [ ] = dose if it differs, or a comment. Calls follow the shape of the dose curve; as a rule, active = well fitted curve in the direction sought with a large enough effect; inconclusive = small, poorly fitted or top-dose-only effect, or another doubt; inactive = no such curve, though single readings can be large; an effect the other way counts as inactive or inconclusive. Unless noted, % is scaled to controls: 0 for no effect and ±100 for the full control effect; potency is read from the fitted curve at half-maximal effect.

SMILES	KB-V1 cytotox	TDP1 cell CPT	KB-3-1 cytotox	DT40 TDP1 no CPT	HT1080 IDH1KD tx	HT1080-NT tox
CC(=O)Nc1cc(C(=O)Nc2ccc3c(c2)N(C)C(=O)c2ccccc2S3)ccc1C	?	1.64µM*	4.11µM*	0.92µM*	.	.
Cc1nn(Cc2c(Cl)cccc2Cl)c(C)c1NC(=O)CCCn1nc([N+](=O)[O-])c(Cl)c1C	?	?	i	20.6µM*	-0.9%	-2.0%
CCn1cc(C(=O)N2CCc3ccccc32)c(=O)c2cc(S(=O)(=O)N(C)C3CCCCC3)ccc21	?	-18.7%	i	?	16.2%	2.6%
CCOC(=O)C1CCCN(C(=O)c2c(C)nn(-c3ccc(F)cc3)c2-n2cccc2)C1 (configuration not stated)	?	.	i	.	.	.
O=C(c1cc(C2CCCCN2S(=O)(=O)c2ccc(F)cc2F)on1)N1CCOCC1 (configuration not stated)	i	-0.6%	i	-17.4%	5.8%	3.9%
Cc1ccc(S(=O)(=O)CCc2nnc(NC(=O)c3cnccn3)s2)cc1	i	-18.0%	i	-17.8%	11.1%	-4.8%
Cc1ccccc1Nc1cccc2nonc12	i	1.8%	i	-24.7%	-14.3%	-1.7%
CC(C)c1ccc(S(=O)(=O)Nc2ccc3oc4c(c3c2)C(=O)CC(C)(C)C4)cc1	i	.	?	.	.	.
CCOC(=O)c1cc2sccc2n1CC(=O)N1CCCC1	i	-19.5%	i	-15.2%	6.3%	1.3%
C[C@@H]1CC=C[C@H]2[C@H]1C(=O)N(Cc1ccccc1)[C@H]2c1ccc2ccccc2c1/C=C/c1ccccc1	?	?	i	?	2.2%	12.1%
Cc1ccc(C)n1-c1ccc(C(=O)Nc2ccccc2)cc1	i	?	i	25.9µM*	-0.3%	-4.6%
CCC(c1nnnn1-c1c(C)cccc1C)N1CCN(C/C=C/c2ccccc2)CC1 (configuration not stated)	?	6.51µM*	?	7.31µM*	?	18.4µM*
Nn1c(-c2cccc(O)c2)nnc1-c1cccc(O)c1	i	7.5%	i	3.6%	21.5%	-0.1%
O=C(O)C1CCCN1C(=O)NC1CCCCC1 (configuration not stated)	i	6.3%	i	23.6%	10.6%	-2.7%
CC(C)OC(=O)/C=C1\C[C@@H](c2ccccc2C(F)(F)F)O[C@@H](c2ccccc2C(F)(F)F)O1	i	?	?	20.6µM*	9.2%	18.3%
CCc1ccc(OCC(=O)N/N=C(\C)c2ccc(-n3ccnc3)cc2)cc1	i	?	i	16.4µM*	0.7%	-0.4%
Cc1ccc(C(C(=O)NC2CCCC2)N(Cc2cccs2)C(=O)c2csnn2)o1 (configuration not stated)	i	-28.3%	i	-18.7%	16.2%	13.6%
CC(Oc1nc2c(c(=O)n(C)c(=O)n2C)n1C)C1CCCCC1 (configuration not stated)	?	23.1µM*	i	16.4µM*	16.6%	10.0%
COC(=O)c1ccc(COc2ccccc2/C=N/NS(=O)(=O)c2ccc(C)cc2)cc1	18.4µM*	18.4µM*	i	?	?	-29.6%
COc1ccccc1-c1ccc([C@@H]2C[C@H]3[C@H](CON3C)CN2C(=O)c2ccco2)cc1	i	-11.9%	i	?	1.7%	5.1%
O=C(NCc1ccccc1)C(c1cccs1)N(C(=O)c1csnn1)C1CC1 (configuration not stated)	18.4µM*	2.5%	i	?	14.6%	13.2%
C[C@@H]1CN([C@@H](C)CO)C(=O)CCCn2nncc2CO[C@H]1CN(C)C(=O)Nc1ccc(F)cc1	i	-2.6%	i	-22.2%	-3.5%	-5.8%
Cc1cc(C)cc(NC(=O)c2cnn(-c3ccccc3)c2C2CCNCC2)c1	i	?	i	16.4µM*	-5.6%	-1.9%
CCCn1ccc2c(OCC(=O)NCc3ccccc3Cl)cccc2c1=O	i	?	i	23.1µM*	.	.
CCn1cc(C(=O)O)c(=O)c2cc(F)c(N3CCN(S(=O)(=O)c4ccc5c(c4)OCCO5)CC3)cc21	i	20.6µM*	i	?	2.4%	13.7%

Bioassay records (PubChem)
